A3G deaminase: APOBEC3G DNA deaminase inhibitors, primary screen, biochemical, fluorescence, single-stranded DNA substrate, uHTS; DNA dC->dU-editing enzyme APOBEC-3G (Homo sapiens), Q9HC16; recombinant A3G, ssDNA deamination FAM/TAMRA fluorescence; inhibition, % at 20 µM; 0.28% of 330,000 active; AID 493012, 2011;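 active means inhibition of at least 40% at 20 µM, with no more than 30% in the related APOBEC3A deaminase screen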;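 further: plate controls were DMSO wells with A3G for no effect and wells lacking A3G enzyme for full effect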
NRP1-CendR mod: modulators of CendR peptide binding to NRP-1, primary screen, biochemical, fluorescence polarization, uHTS; Neuropilin-1 (Homo sapiens), O14786; FAM-RPARPAR peptide binding to NRP-1; inhibition, % at 25 µM; 0.85% of 360,000 active;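 active means inhibition or corrected inhibition above about 18%, plus a signal ratio from 0.5 to 1.5, limit read from the data, passing the limit was not always enough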
M18AAP inhibitor: PfM18AAP inhibitors, malaria aminopeptidase, primary screen, biochemical, QFRET, recombinant enzyme; M18 aspartyl aminopeptidase (Plasmodium falciparum 3D7); AID 1822, 2009; inhibition, % at 7.35 µM; 1.2% of 290,000 active; H-Glu-NHMec fluorogenic cleavage;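 active means inhibition above the campaign mean inhibition over all tested compounds plus 3 SD, cut at about 28% in these data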;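 further: 0% = plate median of test compound wells and 100% = 2 mM ZnCl2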
ALR H2O2 inh: inhibitors of human ALR sulfhydryl oxidase, primary screen, biochemical, H2O2 detection, HRP-luminol luminescence, single point | FAD-linked sulfhydryl oxidase ALR (Homo sapiens), P55789 | purified ALR, DTT oxidation | inhibition, % (test concentration not listed) | 3.8% of 290,000 active;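 active means mean replicate inhibition above about 79%, with every replicate also reaching it, limit read from the data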
CR mimetic SO: reduction of superoxide in aged yeast, primary screen, HTS. S. cerevisiae aged cells, superoxide DHE fluorescence; active compounds read low. superoxide response (% of plate mean), % at 10 µM. 0.18% of 330,000 active. AID 2690, 2010;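 active means superoxide response under a set limit, about three screen SD below normal, cut at about 65% in these data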;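 further: yeast aged for seven days with compound at 30 °C before DHE staining; 100% = average MFI of all compound-treated wells on the plate with controls excluded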
A3A deaminase: APOBEC3A ssDNA deaminase inhibitors, primary screen, selectivity assay for APOBEC3G inhibitor project, biochemical, FAM/TAMRA oligo cleavage fluorescence; recombinant A3A, FAM/TAMRA ssDNA deamination fluorescence; inhibition, % at 20 µM; 0.41% of 330,000 active; AID 493011, 2011;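 active means at least 40% inhibition at 20 µM here, with at most 30% in a related deaminase screen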;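 further: plate controls were A3A with DMSO for no effect and wells lacking A3A enzyme for full effect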
APOBEC3A confirm: APOBEC3A deaminase inhibitors, retest, confirmation, selectivity assay for APOBEC3G inhibitor project, biochemical, single concentration, fluorescence readout; shares compounds with A3A deaminase; recombinant A3A, ssDNA deaminase UDG fluorescence assay; inhibition, % at 20 µM; 63% of 1,400 active; AID 493151, 2011;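 active means inhibition reaching a set limit, 80% of the first screen's cutoff, at 20 µM in any replicate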;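 further: plate controls were DMSO wells with A3A for no effect and wells lacking A3A enzyme for full effect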
UDG ctr A3A: E. coli UDG inhibitors, confirmation, counter-screen for APOBEC3A inhibitor project, biochemical, single concentration, fluorescence, FAM/TAMRA oligo; shares compounds with A3A deaminase; UDG counterscreen, FAM/TAMRA uracil oligo fluorescence; inhibition, % at 20 µM; 1,000 tested, under 10 active; call rule not given here
An asterisk follows results filed as active. Hits are enriched below; roughly 5.2% of the tested compounds scored in any of these assays.

How did CCCn1nc(C(=O)OCC(=O)c2ccccc2)c2ccccc2c1=O do in these assays?
A3G deaminase: -5; NRP1-CendR mod: -9; M18AAP inhibitor: 6; ALR H2O2 inh: -2; CR mimetic SO: 100; A3A deaminase: -2

Results for Cc1nnc(Cl)c2nn(-c3ccccc3)c(C)c12 ?
A3G deaminase: -5; NRP1-CendR mod: 0; M18AAP inhibitor: 2; ALR H2O2 inh: -3; CR mimetic SO: 94; A3A deaminase: -4

What do the screens show for `Cc1ccc(OCCOC(=O)c2nc3nccc(C)n3n2)cc1`?
A3G deaminase: -11; NRP1-CendR mod: 6; M18AAP inhibitor: -12; ALR H2O2 inh: -2; CR mimetic SO: 111; A3A deaminase: -2

Results for CCNC(=O)CC1C(=O)N(c2ccc(C)cc2)C(=O)N1CCC(C)C (stereo not given) ?
A3G deaminase: -7; NRP1-CendR mod: 4; M18AAP inhibitor: -1; ALR H2O2 inh: 0; CR mimetic SO: 95; A3A deaminase: -4

What do the screens show for `COc1ccc(-c2[nH]ncc2-c2ccc(Cl)cc2)c(O)c1`?
A3G deaminase: -3; NRP1-CendR mod: 14; M18AAP inhibitor: -4; ALR H2O2 inh: 18; CR mimetic SO: 124; A3A deaminase: 2

Results for COc1ccc(/C=C2\Oc3cc(OCC(=O)N4CCC[C@H]4C(=O)O)ccc3C2=O)cc1OC ?
A3G deaminase: -8; NRP1-CendR mod: -21; M18AAP inhibitor: -3; CR mimetic SO: 97; A3A deaminase: -2

What do the screens show for `Cn1c(CCC(=O)Nc2cc(S(C)(=O)=O)ccc2Cl)nc2cc(S(=O)(=O)N3CCOCC3)ccc21`?
A3G deaminase: 26; NRP1-CendR mod: -1; ALR H2O2 inh: -7; CR mimetic SO: 82; A3A deaminase: 74*; APOBEC3A confirm: 76*; UDG ctr A3A: 3

How did CCN1CCN(c2ccc(S(=O)(=O)N3CCCCC3)cc2NC(=O)c2sccc2C)CC1 do in these assays?
A3G deaminase: 21; NRP1-CendR mod: -2; ALR H2O2 inh: -1; CR mimetic SO: 100; A3A deaminase: 69*; APOBEC3A confirm: 64*; UDG ctr A3A: -3

How did O=C(Cc1cccs1)Nc1nnc(Cc2ccccc2)s1 do in these assays?
A3G deaminase: 29; NRP1-CendR mod: -28; M18AAP inhibitor: 5; ALR H2O2 inh: -8; CR mimetic SO: 92; A3A deaminase: 64*; APOBEC3A confirm: 46*; UDG ctr A3A: -3

How did CCOc1ccc(N2C(=O)CN=C2Nc2ccccc2Cl)cc1 do in these assays?
A3G deaminase: -5; NRP1-CendR mod: 12; M18AAP inhibitor: -9; ALR H2O2 inh: -3; CR mimetic SO: 101; A3A deaminase: 1

How did O=C(O)/C(=C\c1ccc(Cl)c([N+](=O)[O-])c1)c1ccc(S(=O)(=O)N2CCCC2)s1 do in these assays?
A3G deaminase: 10; NRP1-CendR mod: 8; ALR H2O2 inh: 1; CR mimetic SO: 95; A3A deaminase: 55*; APOBEC3A confirm: 47*; UDG ctr A3A: 2

Results for CCOC(=O)c1ccc(NC(=O)c2c(NC(=O)CCC(=O)O)sc3c2CCCCC3)cc1 ?
A3G deaminase: -2; NRP1-CendR mod: -29; M18AAP inhibitor: 26; ALR H2O2 inh: -5; CR mimetic SO: 105; A3A deaminase: 1

Results for COc1ccc2c(c1)c(=O)oc1cc(OCC(=O)N3CCc4ccccc4C3)ccc12 ?
A3G deaminase: 11; NRP1-CendR mod: -13; M18AAP inhibitor: 17; ALR H2O2 inh: -7; CR mimetic SO: 74; A3A deaminase: 45*; APOBEC3A confirm: 71*; UDG ctr A3A: -2

What do the screens show for `CCC1(c2ccc(F)cc2)NC(=O)N(CC(=O)Nc2cccc(S(=O)(=O)N3CCCC3)c2)C1=O` (stereo not given)?
NRP1-CendR mod: -2

Results for CCN1/C(=C\C(C)=O)Sc2ccc(OC)cc21 ?
A3G deaminase: 16; NRP1-CendR mod: 6; M18AAP inhibitor: 8; ALR H2O2 inh: 9; CR mimetic SO: 96; A3A deaminase: 58*; APOBEC3A confirm: 67*; UDG ctr A3A: 2

What do the screens show for `CC(c1ccccc1)C1OCC(C[N+]2(C)CCCCC2)O1` (stereo not given)?
A3G deaminase: 15; NRP1-CendR mod: 7; M18AAP inhibitor: -7; ALR H2O2 inh: -1; CR mimetic SO: 102; A3A deaminase: 68*; APOBEC3A confirm: 66*; UDG ctr A3A: 0

Results for Cn1nc([N+](=O)[O-])nc1S(C)(=O)=O ?
A3G deaminase: 10; NRP1-CendR mod: -4; M18AAP inhibitor: 8; A3A deaminase: 88*; APOBEC3A confirm: 88*; UDG ctr A3A: -4

How did C=CCn1c(SCC(=O)Nc2cc(C)on2)nc2sc(CC)cc2c1=O do in these assays?
A3G deaminase: -3; NRP1-CendR mod: -2; M18AAP inhibitor: 3; CR mimetic SO: 97; A3A deaminase: 2

What do the screens show for `COc1ccc(CCN(C)C(=O)COC(=O)/C=C/c2ccc(C)o2)cc1OC`?
A3G deaminase: -8; NRP1-CendR mod: -16; A3A deaminase: -4

What do the screens show for `O=C(CNC(=O)c1cccc(F)c1)OCC(=O)N1CCCCC1`?
A3G deaminase: 2; NRP1-CendR mod: 2; M18AAP inhibitor: 1; CR mimetic SO: 108; A3A deaminase: 41*; APOBEC3A confirm: 2

How did CCSC1=NC(=O)/C(=C2/C=Cc3ccccc3N2CC)S1 do in these assays?
A3G deaminase: 21; NRP1-CendR mod: -10; M18AAP inhibitor: 4; ALR H2O2 inh: 25; CR mimetic SO: 127; A3A deaminase: 40*; APOBEC3A confirm: 18

How did CC(=O)N1c2ccccc2[C@@H](C)[C@@H]1C do in these assays?
A3G deaminase: 1; NRP1-CendR mod: 16; ALR H2O2 inh: -7; CR mimetic SO: 107; A3A deaminase: 2

What do the screens show for `CCOc1ccc(NC(=O)CCCn2c(=S)[nH]c3ccsc3c2=O)cc1`?
A3G deaminase: -7; NRP1-CendR mod: 7; M18AAP inhibitor: 3; ALR H2O2 inh: 6; CR mimetic SO: 100; A3A deaminase: -3
